These are literature values, as cited in PubChem BioAssay AID977610.

Hit rate of the full screen: of about 3,600 compounds, about 3,600 (100%) were called active. The limit is not given here; nearly all actives have Ki up to about 18000 µM. The set was probably picked from earlier hits. The list shows a part of the results.

This data set can be described thus: PubChem AID 977610. The note with it: PDB protein-ligand complexes, literature Ki.

For `C[C@@H](O[P+](O)(O)O)C(=O)O`, for the setting “protein: PHOSPHO-2-DEHYDRO-3-DEOXYHEPTONATE ALDOLASE DAH7PS, PDB entry 4umb”, the Ki is 99 µM (active).

Regarding `C[C@H](O[P+](O)(O)O)C(=O)O`, where the note is “protein: PHOSPHO-2-DEHYDRO-3-DEOXYHEPTONATE ALDOLASE DAH7PS, PDB entry 4umc”, the inhibition constant Ki is 360 µM (active).

Regarding H-SRVPTSII-OH, the inhibitory constant (Ki) (protein: CFTR Associated Ligand (CAL) PDZ domain, PDB entry 4jog) is 190 µM (active).

For H-NSRYPTSII-OH, the inhibition constant (Ki) (protein: CFTR Associated Ligand (CAL) PDZ domain, PDB entry 4jok) is 85.3 µM (active).

As to H-RLPTSII-OH, the Ki (protein: CFTR Associated Ligand (CAL) PDZ domain, PDB entry 4jof) is 68 µM (active).

H-SRFPTSII-OH: the inhibition constant (Ki) (protein: CFTR Associated Ligand (CAL) domain, PDB entry 4joj) is 110 µM (active).

`CC(C)(C)NC(=O)[C@@]1(c2c(C(=O)O)[nH]c3cc(Cl)ccc23)N2C(=O)[C@]21c1ccc(OCc2ccc(Cl)cc2)cc1`: the inhibition constant Ki (protein: E3 ubiquitin-protein ligase Mdm2, PDB entry 4mdn) is 0.6 µM (active).

For `CC(C)(C)NC(=O)[C@@H]1C[C@@H]2CCCC[C@@H]2CN1C[C@@H](O)[C@H](C[C@@H]1C=CCCC1)NC(=O)[C@H](CC(N)=O)NC(=O)C1=CCc2ccccc2N1`, the inhibition constant Ki (protein: Protease PRG48T/L89M, PDB entry 4qgi) was 125 µM (active).

On to `Nc1nc2c(ncn2[C@H]2CN(C(=O)C[P+](O)(O)O)C[C@H]2O)c(=O)[nH]1`, for which the Ki (protein: Xanthine phosphoribosyltransferase, E. coli XGPRT, PDB entry 4jls) is 2.2 µM (active).

For `Nc1nc2c(ncn2[C@H]2CCN(C(=O)C[P+](O)(O)O)C2)c(=O)[nH]1`, the inhibitory constant (Ki) (protein: Xanthine phosphoribosyltransferase, E. coli XGPRT, PDB entry 4jit) is 0.23 µM (active).

Regarding `Nc1nc2c(ncn2CC(COC[P+](O)(O)O)COC[P+](O)(O)O)c(=O)[nH]1`, the Ki (protein: hypoxanthine-guanine phosphoribosyltransferase, PDB entry 4ijq) was 0.03 µM (active).

Consider `O=C(O)CC1(CC(=O)N2CCN(C(c3ccccc3)c3ccccc3)CC2)CCCC1`, for which the Ki (protein: Dehydrosqualene synthase, PDB entry 3tfn) is 0.27 µM (active).

As for `CO[C@H]1CC[C@H](OC)[C@@H](NC(=O)CN2CCN(Cc3ccc4c(c3)OCO4)CC2)C1`, the Ki (protein: E. coli beta-Glucuronidase, PDB entry 4jhz) is 0.957 µM (active).

In the case of `NCCCC[C@H](NC(=O)Cc1ccc(Cl)c(Cl)c1)C(=O)N[C@@H](CCCCN)C(=O)NCC1CCC(NC(N)N)CC1` (some centres not stated), the inhibition constant Ki (protein: SERINE PROTEASE SUBUNIT NS2B, SERINE PROTEASE NS3, PDB entry 2yol) is 0.13 µM (active).

Regarding `Cn1nc(N)c2c[n+]([C@@H]3O[C@H](CO[P+](O)(O)O)[C@@H](O)[C@H]3O)c3nc[nH]c1c23`, the inhibition constant Ki (protein: Deoxyribonucleoside 5'-monophosphate N-glycosidase (D69N mutation), PDB entry 4fyh) is 14 µM (active).

With `N#Cc1cccc(Cn2cc(NC(=O)c3n[nH]c4ccccc34)cn2)c1`, the Ki (protein: Tyrosine-protein kinase ITK, PDB entry 4pp9) was 0.043 µM (active).

Turning to `CCc1[nH]c2nc(Oc3cncnc3)nc(N3C[C@@H]4C(N)[C@@H]4C3)c2c1Cl` (some centres not stated), the inhibition constant (Ki) (protein: DNA gyrase subunit B, PDB entry 4gee) was 0.001 µM (active).

Turning to `COc1ccc(OCCN2C[C@H]([C@@H](O)CO)[C@H]3CCC[C@@H](C2=O)N3S(=O)(=O)c2cc(Cl)cc(Cl)c2)cc1OC`, the Ki (protein: Peptidyl-prolyl cis-trans isomerase FKBP51, PDB entry 4w9o) is 0.017 µM (active).

Consider `COc1ccc(OCCN2C[C@H]([C@H](O)CO)[C@H]3CCC[C@@H](C2=O)N3S(=O)(=O)c2cc(Cl)cc(Cl)c2)cc1OC`, for which the inhibition constant (Ki) (protein: Peptidyl-prolyl cis-trans isomerase FKBP51, PDB entry 4w9p) is 0.016 µM (active).

As to `O=C(O)c1cc2[nH]c3ccccc3c2cc1Cl`, the Ki (protein: E. coli sliding clamp, DNA polymerase III subunit beta, PDB entry 4n99) was 216 µM (active).

Take `Cc1ccc(CSc2nc3c(c(=O)[nH]2)CCC3)cc1`: the Ki (protein: Matrix metalloproteinase-13, PDB entry 4l19) is 0.8 µM (active).

For the compound `O=c1ccn([C@@H]2O[C@H](CO)[C@@H](O)[C@H](O)[C@H]2O)c(=O)[nH]1`, the Ki (protein: Glycogen phosphorylase, muscle form, PDB entry 3t3d) is 12.4 µM (active).

`O=c1ccn([C@@H]2O[C@H](CO)[C@@H](O[P+](O)(O)O)[C@H]2O)c(=O)[nH]1`: the inhibitory constant (Ki) (protein: bovine seminal ribonuclease, PDB entry 1n3z) was 63.2 µM (active).

As to `Cc1cc(=O)[nH]c(=O)n1[C@@H]1O[C@H](CO[P+](O)(O)O)[C@@H](O)[C@H]1O`, under “protein: Orotidine 5'-phosphate decarboxylase, PDB entry 3wjw”, the inhibition constant Ki is 134 µM (active).

Take `N#C[C@H]1CC(=O)NC(=O)N1[C@@H]1O[C@H](CO[P+](O)(O)O)[C@@H](O)[C@H]1O`: the Ki (protein: Mt orotidine 5'-monophosphate decarboxylase (OMPDC) K72A mutant, PDB entry 2zz2) is 29 µM (active).

Regarding `O=c1cnn([C@@H]2O[C@H](CO[P+](O)(O)O)[C@@H](O)[C@H]2O)c(=O)[nH]1`, the Ki (protein: Methanothermobacter thermautotrophicus ODCase mutant K42A, PDB entry 1km3) was 12.4 µM (active) and the inhibitory constant (Ki) (protein: orotidine 5'-monophosphate decarboxylase from Saccharomyces cerevisiae (D91N), PDB entry 3gdt) is 0.064 µM (active).

As to `O=c1ccn([C@@H]2O[C@H](CO[P+](O)(O)O)[C@@H](O)[C@H]2O)c(=O)[nH]1`, the Ki (protein: D312N mutant of human orotidyl-5'-monophosphate decarboxylase, PDB entry 3ex6) was 220 µM (active); the inhibitory constant (Ki) (protein: Mt orotidine 5'-monophosphate decarboxylase (OMPDC), PDB entry 3g1d) was 330 µM (active); the Ki (protein: orotidine 5'-monophosphate decarboxylase from P.falciparum, PDB entry 2za3) is 210 µM (active).

`CC(C)(C)OC(=O)N[C@H](C(=O)NO)c1ccc(-n2cccn2)cc1`: the Ki (protein: M1 family aminopeptidase A-M1, PDB entry 4r5t) is 0.8 µM (active) and the inhibition constant Ki (protein: M17 leucyl aminopeptidase A-M17, PDB entry 4r6t) was 0.03 µM (active).

As a reminder, the Ki is the equilibrium dissociation constant of an inhibitor or competing ligand from its target.
